Screening data deposited in PubChem by several laboratories.
GC-B act = human GC-B receptor activators, primary screen, HEK293 GC-B cells, cGMP TR-FRET, EC30 CNP. activation, % at 10 µM. hit rate 0.11% among 370,000. Atrial natriuretic peptide receptor 2 (Homo sapiens), P20594. 0% at EC30 CNP, 100% saturating CNP;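 active = activation at 10 µM reaching about 35% in either raw or pattern-adjusted values, limit read from the data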
TLR4-MyD88 BLA = inhibitors of TLR4-MyD88 association in cells, primary screen, cell-based, HeLa CL3-4, BLA complementation, FRET ratio; Toll-like receptor 4 (Homo sapiens) + Myeloid differentiation primary response protein …; inhibition, % at 8.4 µM; hit rate 0.18% among 200,000; HeLa CL3-4 TLR4/MyD88 BLA complementation; in the data active = inhibition above about 25%;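 also: 0% = vehicle and 100% = reference inhibitor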
Target sequence (O00206 whole entry, looked up): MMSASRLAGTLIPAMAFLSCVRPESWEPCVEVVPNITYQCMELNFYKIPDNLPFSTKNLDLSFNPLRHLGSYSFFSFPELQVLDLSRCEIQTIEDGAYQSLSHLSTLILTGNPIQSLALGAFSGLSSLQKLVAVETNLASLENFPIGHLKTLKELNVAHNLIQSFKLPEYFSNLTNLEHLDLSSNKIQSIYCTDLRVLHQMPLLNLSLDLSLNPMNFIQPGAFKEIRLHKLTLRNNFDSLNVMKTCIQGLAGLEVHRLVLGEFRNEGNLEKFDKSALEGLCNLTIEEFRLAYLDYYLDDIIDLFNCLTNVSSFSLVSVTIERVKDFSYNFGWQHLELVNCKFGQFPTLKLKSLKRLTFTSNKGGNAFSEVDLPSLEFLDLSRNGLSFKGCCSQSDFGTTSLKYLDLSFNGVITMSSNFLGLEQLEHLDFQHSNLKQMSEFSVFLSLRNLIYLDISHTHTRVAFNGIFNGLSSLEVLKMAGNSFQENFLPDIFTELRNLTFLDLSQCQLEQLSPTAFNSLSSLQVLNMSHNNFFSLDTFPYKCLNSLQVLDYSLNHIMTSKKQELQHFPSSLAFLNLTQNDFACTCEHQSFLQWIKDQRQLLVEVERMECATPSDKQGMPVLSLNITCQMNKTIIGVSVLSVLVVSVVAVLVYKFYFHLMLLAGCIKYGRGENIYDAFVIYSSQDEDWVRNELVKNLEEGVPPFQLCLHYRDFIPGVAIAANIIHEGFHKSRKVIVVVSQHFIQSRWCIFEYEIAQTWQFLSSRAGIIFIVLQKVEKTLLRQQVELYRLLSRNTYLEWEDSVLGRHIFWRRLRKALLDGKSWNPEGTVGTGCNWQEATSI
Target sequence (Q99836 whole entry, looked up): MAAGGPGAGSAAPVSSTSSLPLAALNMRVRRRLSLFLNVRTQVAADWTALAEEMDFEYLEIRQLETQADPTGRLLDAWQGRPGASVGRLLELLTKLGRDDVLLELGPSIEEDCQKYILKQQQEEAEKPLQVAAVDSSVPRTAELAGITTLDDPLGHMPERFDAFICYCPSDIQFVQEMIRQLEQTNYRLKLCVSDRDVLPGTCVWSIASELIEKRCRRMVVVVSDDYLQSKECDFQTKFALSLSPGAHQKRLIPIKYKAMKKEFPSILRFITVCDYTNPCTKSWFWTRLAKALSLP
Neddylation inh = inhibitors of cullin neddylation, primary screen, biochemical, TR-FRET, uHTS, NAE and Ubc12. NEDD8-conjugating enzyme Ubc12 (Homo sapiens) + NEDD8-activating enzyme E1 regulatory …. inhibition, % at 25 µM. hit rate 0.58% among 360,000; in the data active = inhibition above about 36%
TLR9-MyD88 block = inhibitors of TLR9-MyD88 association in cells, primary screen, cell-based, CHO, BLA complementation, fluorescence. CCF4 FRET ratio. inhibition, % at 4.98 µM. AID 504734, 2011. Toll-like receptor 9 (Homo sapiens) + Myeloid differentiation primary response protein …. hit rate 0.21% among 340,000;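 active = inhibition above the mean over all tested compounds plus 3 SD, cut at about 21% in these data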;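 also: 0% = DMSO only wells and 100% = clavulanate BLA inhibitor control wells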
GC-A act = GC-A stimulated cGMP production enhancers – HEK293 GC-A cells, cGMP TR-FRET, EC30 ANP, primary screen | Atrial natriuretic peptide receptor 1 (Homo sapiens), P16066 | 0% at EC30 ANP, 100% saturating ANP | activation, % at 10 µM | hit rate 0.14% among 370,000 | AID 1671463, 2021; in the data active = activation above about 40%
NOD2-RIPK2 inh = NOD2-RIPK2 binding disruptors in cells, primary screen, fluorescence, CHO cells, BLA complementation; CCF4 ratio; inhibition, % at 4.98 µM; hit rate 0.38% among 360,000; AID 624267, 2012; in the data active = inhibition above about 21%;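 also: 0% = vehicle only and 100% = reference blocker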
Neddyl conf = blockade of NEDD8 conjugation to cullin – biochemical, TR-FRET, single concentration, confirmation | hit rate 13% among 1,800 | shares compounds with Neddylation inh | TR-FRET cullin neddylation biochemical assay | calls only at 25 µM; in the data active = inhibition above about 40%;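 also: neddylation substrate is the cullin 1 ring ligase complex with SKP2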
Numbers without * were called inactive. Compounds with a hit are over-represented: about 1.2% of the library has one in this group of screens.

`O=C(CN1C(=O)c2ccccc2C1=O)C(O)CN1C(=O)c2ccccc2C1=O` (configuration not stated) gave Neddylation inh -45 and NOD2-RIPK2 inh -70.
`CCN1CCN(Cc2ccc(NC(=O)c3cccc(-c4ccc5nc(NC(=O)C6CC6)sc5n4)c3)cc2C(F)(F)F)CC1` gave GC-B act -1 and GC-A act 2.
Screening Cc1cccc(Cn2cc(COC(=O)Nc3ccc(F)cc3)nn2)c1 returned GC-B act 3 and GC-A act 0.
`Cc1ccn2cc(-c3cccc(NS(C)(=O)=O)c3)nc2c1` gave GC-B act 0, TLR4-MyD88 BLA -6, Neddylation inh 44*, TLR9-MyD88 block -9, GC-A act 2, NOD2-RIPK2 inh -2 and Neddyl conf inactive.
Cc1cccc(C(=O)Oc2ccc(/C=N/NC(=O)c3ccncc3)cc2)c1 was read as GC-B act 7, TLR4-MyD88 BLA -17, Neddylation inh 40*, TLR9-MyD88 block -8, GC-A act 3, NOD2-RIPK2 inh -4 and Neddyl conf inactive.
CC(C)(C)c1ccc(-c2nnc(SCC3CCCCO3)n2-c2ccc(Cl)cc2)cc1 (configuration not stated) was read as GC-B act -1 and GC-A act 1.
`CC(CCN1CCC(C(O)(c2ccccc2)c2ccccc2)CC1)Oc1ccccc1C#N` (configuration not stated) gave GC-B act -20 and GC-A act -28.
COc1cc(-c2cc(NC(C)=O)c3ncc(-c4ccc(C(C)=O)cc4)n3c2)cc(OC)c1OC was read as GC-B act 46*, Neddylation inh 42*, GC-A act 46*, NOD2-RIPK2 inh -11 and Neddyl conf inactive.
Screening O=C(Oc1ccc(/C=N/NC(=O)c2ccccc2O)cc1)c1ccccc1 returned GC-B act 4, TLR4-MyD88 BLA -5, Neddylation inh 39*, TLR9-MyD88 block 10, GC-A act 2, NOD2-RIPK2 inh -4 and Neddyl conf inactive.
`O=C(NC1CCCCC1)C(CCc1ccccc1)n1c(=O)c(-c2ccccc2)nc2ccccc21` (configuration not stated) gave GC-B act 2, Neddylation inh 24, GC-A act -1 and NOD2-RIPK2 inh -15.
Screening N#Cc1ccc(C(C(=O)Nc2ccc3c(c2)OCCO3)n2c(=O)c(-c3ccco3)nc3ccccc32)cc1 (configuration not stated) returned GC-B act 4, Neddylation inh 4, GC-A act 1 and NOD2-RIPK2 inh -12.
`O=C(c1cccc(I)c1)N1CCC(Oc2cccnc2)CC1` gave GC-B act -4 and GC-A act -1.
COc1ccc(C(=O)Nc2ccc3oc(-c4cccnc4)nc3c2)cc1OC was read as GC-B act 5, TLR4-MyD88 BLA 15, Neddylation inh 41*, TLR9-MyD88 block 5, GC-A act 5 and NOD2-RIPK2 inh -12.
For Cc1ccc(-n2nnnc2-c2cccs2)cc1[N+](=O)[O-] the results were GC-B act -7, Neddylation inh 51*, TLR9-MyD88 block -5, GC-A act -4, NOD2-RIPK2 inh 9 and Neddyl conf inactive.
For C=CCn1cc(-c2cccc(Cl)c2)cc(C#N)c1=O the results were GC-B act 6, TLR4-MyD88 BLA 0, Neddylation inh 41*, TLR9-MyD88 block -4, GC-A act 5, NOD2-RIPK2 inh -4 and Neddyl conf inactive.
Screening Cc1nc(Nc2cccc(C(C)O)c2)c2nnn(Cc3ccccc3F)c2n1 (configuration not stated) returned GC-B act -1, TLR4-MyD88 BLA -5, Neddylation inh 40*, TLR9-MyD88 block 3, GC-A act 4, NOD2-RIPK2 inh -2 and Neddyl conf inactive.
Screening COC(=O)C1=C(C)N(Cc2ccc(Br)cc2)C(=S)NC1c1cccc(F)c1 (configuration not stated) returned GC-B act -14 and GC-A act 26.
Screening COc1ccc(-c2cnc3c(NC=O)cc(-c4ccccc4)cn23)cc1OC returned GC-B act 4, Neddylation inh 22, GC-A act 8 and NOD2-RIPK2 inh 2.
For COc1cc(/C=C/C(=O)OCC(=O)N(C)CC(=O)Nc2ccc(F)cc2)ccc1OC(F)F the results were GC-B act -3, Neddylation inh 10, TLR9-MyD88 block 6, GC-A act -6 and NOD2-RIPK2 inh -7.
c1ccc(COC2COC3C(OCc4ccccc4)COC23)cc1 (configuration not stated) was read as GC-B act 7, Neddylation inh 1, TLR9-MyD88 block -4, GC-A act 1 and NOD2-RIPK2 inh 7.
Screening COc1cc(/C=C/C(=O)OC(C)C(=O)NC2CCCCC2C)cc(Cl)c1OC (configuration not stated) returned GC-B act -3, Neddylation inh 40*, TLR9-MyD88 block 0, GC-A act -4, NOD2-RIPK2 inh 0 and Neddyl conf inactive.
For OC(c1ccc(F)cc1)c1ncc(-c2cccc3ccccc23)[nH]1 (configuration not stated) the results were GC-B act -4, Neddylation inh 40*, GC-A act -4, NOD2-RIPK2 inh 5 and Neddyl conf inactive.
Screening CCOC(=O)N1CCN(C(=O)C[C@H]2C[C@@]3(C(=O)OC)C(=C[C@H](C(C)C)O[C@@H]3C3CC3)N(Cc3cccc4ccccc34)C2=O)CC1 returned GC-B act 4 and GC-A act -1.
For CCOc1cc(/C=C2\C(=O)ON=C2C)ccc1OCc1ccccc1 the results were GC-B act 46*, TLR4-MyD88 BLA -2, Neddylation inh 2, TLR9-MyD88 block 7, GC-A act 38 and NOD2-RIPK2 inh -8.
`CC1(C)Oc2cc3oc(-c4cc(O)cc(O)c4)cc3cc2CC1O` (configuration not stated) gave GC-B act -16, Neddylation inh 42*, TLR9-MyD88 block 2, GC-A act -6, NOD2-RIPK2 inh -1 and Neddyl conf inactive.
For CCOC(=O)C1CCN(C(=O)c2cc3c(-c4ccc(OC)c(OC)c4)nn(C)c3s2)CC1 the results were TLR4-MyD88 BLA 9, TLR9-MyD88 block 13 and NOD2-RIPK2 inh -11.
